Experiments:
Assay in all cases: PBM binding z-score (relative to random genomic background probes); higher = stronger binding; sequences stand for … in GC…GCGATTGACAGCGTAGAATGAAGG
[1] = system: RARb homodimer (NR concentration 270 nM)
Procedure, shortened: (§1)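 Ligand-free nuclear receptor dimers were bound for 1 h to custom Agilent 4×180K protein-binding microarrays. Detection used antibodies against each partner (one per run). Binding z-scores rest on regression-normalized fluorescence, with random background probes as the reference.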

[2] = system: RARg:RXRa (NR concentration 270 nM, RXRa partner concentration 90 nM)
Procedure, shortened: as §1

[3] = system: RARg homodimer (NR concentration 270 nM)
Procedure, shortened: as §1

[4] = system: RXRa DBDmut IVT, anti-RXR (DBD mutation: RXRa K156A/R161A, NR concentration 90 nM)
Procedure, shortened: as §1

[5] = system: RXRa homodimer (NR concentration 180 nM)
Procedure, shortened: as §1

[6] = system: THRa:RXRa (NR concentration 90 nM, RXRa partner concentration 90 nM)
Procedure, shortened: as §1

[7] = system: THRa homodimer (NR concentration 90 nM)
Procedure, shortened: as §1

[8] = system: VDR homodimer (NR concentration 270 nM)
Procedure, shortened: as §1

Sequence | PBM binding z-score [1] | PBM binding z-score [2] | PBM binding z-score [3] | PBM binding z-score [4] | PBM binding z-score [5] | PBM binding z-score [6] | PBM binding z-score [7] | PBM binding z-score [8]
AGAATGAGGTTATACGAAGATCAGGGAAGAAAGT | 0.559 | 1.71 | 1 | 1.38 | 2.09 | 2.01 | 0.403 | 0.752
GATACAGGGTCACCTAGAGGCCAGAGTATGGAAA | 3.89 | 7.38 | 5.66 | 2.02 | 6.04 | 3.91 | 1.32 | 1.97
CAAACTAGGTCGCAGAGGTCAAAGTCCGTGCGTA | 4.96 | 6.18 | 5.62 | 2.9 | 6.96 | 4.19 | 1.67 | 5.86
TCTAGTTTGTCACGGAGGTCACACACGACGGGTA | 4.23 | 4.3 | 4.16 | 1.65 | 4.54 | 3.6 | 2.96 | 3.15
CCTCCTGGGCCAAAGGTCATTGATTCCAATGCTC | 4.24 | 5.81 | 4.61 | 0.646 | 6.35 | 3.17 | 0.804 | 2.32
AGAATGAGATTATACGTAGATCAGGGAAGAAAGT | -0.466 | 0.0162 | 0.288 | -0.678 | -0.166 | -0.438 | -0.705 | 0.0852
AGAATGAGGTTATTAAGATCAGTGAATTGCGGTC | 0.636 | 1.21 | 0.905 | 2.02 | 1.67 | 2.17 | 0.753 | 1.09
CCTAGCAGGCCAGGGTAACTCAAGCATTTCGCTT | -0.537 | -0.456 | -0.357 | -0.541 | -0.455 | -0.054 | -0.445 | -0.329
AGTCAAAGTTCACTTGGTAACGTAAGATTCAGCT | 3.71 | 4.88 | 5.66 | 4.24 | 3.44 | 1.6 | -0.48 | 4.05
CCTTCTGGGCCATCAGGTCATTGATATCAACGTT | 2.61 | 2.3 | 2.36 | 0.59 | 1.46 | 3.19 | 2.98 | 1.83
TCTTGTAGATCAAGCAGGTTAAGAAGGCCTGAGT | 0.0999 | -0.137 | -0.293 | 0.295 | 0.317 | 0.354 | -0.512 | 0.00431
TCTAGCAGGCCAGAGGGTCACACAAGAGGTACGG | 3.1 | 3.52 | 3.05 | 0.175 | 4 | 2.25 | 0.165 | 0.773
TCTACTAGTTGAAGGGCAACCGACGAGTCCGTTT | 0.815 | 0.16 | 0.311 | 1.11 | 0.353 | -0.216 | -0.254 | 0.707
CAGGCTAGGTCAGGGCCAGTATAGGAGGAACGTT | 2.77 | 3.07 | 4.16 | -0.54 | 1.45 | 1.95 | 0.49 | 0.035
ATCTCTAGATAACAAGTTCAGTGAAAGAGAGGAC | 1.37 | 0.77 | 0.933 | 0.583 | 0.621 | 0.754 | 0.108 | 2.72
GGAACGAGGGCAAAGTTGATACCATCTGTCGACG | 1.63 | 2.14 | 2.02 | 2.79 | 2.18 | 1.47 | 0.0828 | 2.09
GATACAGGGACAGCTAGAGGCCAGAGTATGGAAA | 0.97 | 0.522 | 1.01 | -0.496 | 0.185 | 0.508 | 0.191 | -0.0729
GGAACGAGGGCATTCGACTTGATAGCATGGCGAT | 0.502 | 1.11 | 1.52 | 3.17 | 0.731 | 0.81 | -0.453 | 2.32
CAACCAAGGTGAACAAGGTCGTTGATTACTATTC | 2.25 | 1.9 | 1.64 | 1.49 | 2.07 | 3.44 | 2.06 | 2.59

Sequence | PBM binding z-score [1] | PBM binding z-score [2] | PBM binding z-score [3] | PBM binding z-score [4] | PBM binding z-score [5] | PBM binding z-score [6] | PBM binding z-score [7] | PBM binding z-score [8]
TTACCAGGGTGAAAGGTCGTTGATGCACGCCTTG | 2.58 | 3.82 | 1.48 | 0.566 | 6.13 | 2.9 | 0.639 | 1.87
ACTTACGGGTCAACGAGGTTGTAGCACGCGTATA | 3.03 | 5.34 | 4.57 | 2.44 | 5.59 | 3.38 | 0.417 | 2.86
ACAATGAGGTTATTAAGATCAGGGAATTGCGGTC | 1.27 | 1.45 | 1.33 | 2.17 | 1.83 | 2.23 | 1.09 | 1.61
CCTACTGGCCCACGAAAGGTCATTGATTCAGTGA | 4.47 | 4.32 | 3.95 | 0.693 | 4.79 | 3.02 | 1.16 | 2.69
TAGCCTGGGTCATGCGGGCCAGTATAGTGTCGGC | 2.5 | 3.64 | 3.37 | -0.265 | 3.11 | 2.46 | -0.102 | 0.606
GCTTTTAGTTGAAAGGGCAACCGAATGATTCTCG | 1.78 | 1.2 | 1.29 | 0.971 | 1.06 | 0.54 | -0.708 | -0.32
ATATGTCGGTTAAGGGTCATTCAGGTTGGTTCGC | 3.68 | 4.69 | 3.43 | 2.21 | 4.55 | 3.42 | 1.7 | 4.47
CCAGACAGGAGAAAGGTAACTCAGTCTGGTACGC | 0.0408 | 0.115 | -0.016 | -0.0562 | 0.502 | -0.00788 | -0.183 | -0.102
AGAATGAGGTTACCAAAGATCAGGGATACGCTTG | 1.07 | 2.08 | 1.72 | 1.22 | 2.54 | 2.8 | 1.06 | 0.23
CCTACCAGGCCAATCTGGGTCACTCAAGGCTTGA | 2.5 | 1.37 | 1.64 | -0.157 | 1.01 | 3.84 | 1.34 | 0.435
TCTTGTAGACCAACAGGAGGTTAAGAAAGATCGA | 0.694 | 0.411 | 0.151 | 0.322 | 0.799 | 0.789 | -0.614 | -0.388
ATATGTAGGTTAAGGGTCATTAAGGTTGGTTCGC | 4.07 | 4.66 | 3.54 | 1.78 | 5.92 | 3.48 | 1.58 | 3.96
GGAACGAGGGCAAAGTTTATAGCATCTGTCGACG | 1.8 | 2.31 | 2.04 | 2.61 | 2.22 | 1.63 | -0.279 | 2.22
CCAGACAGGGGAAAGGTAACTCAGTCTGGTACGC | 0.183 | 0.177 | -0.0948 | -0.138 | 0.529 | 0.146 | 0.0595 | -0.41
ATATGTAGGTTATCGTGTCATTCAGTTTGCGCAT | 1.17 | 0.973 | 0.988 | 1.09 | 1.06 | 0.907 | 0.568 | 1.53
TCGAGTAGGTTAGGGGCATTTAGAATGGCGTCGA | 0.875 | 0.265 | 0.0778 | 0.475 | 0.534 | 0.793 | 0.327 | 0.777
GCGACTGGGGCATCAGCGGGTTACCATAACTTAA | 0.625 | 0.738 | 0.196 | -0.276 | 0.347 | 0.628 | -0.267 | -0.158
CCGACTGGGGCGGAAAGGTTACCATACCATCCGG | 2.17 | 1.49 | 0.882 | -1.21 | 1.76 | 1 | -0.282 | -0.201
TCTCGGAGGACACGAGAGGTCAGAGCTCGACATC | 4.3 | 3.89 | 4.28 | 0.77 | 3.07 | 3.98 | 1.64 | 1.81

Sequence | PBM binding z-score [1] | PBM binding z-score [2] | PBM binding z-score [3] | PBM binding z-score [4] | PBM binding z-score [5] | PBM binding z-score [6] | PBM binding z-score [7] | PBM binding z-score [8]
ATATGTAGGTTACATCAGGGTCATTCAGGCTATG | 3.47 | 4.16 | 2.29 | 1.46 | 4.28 | 4.05 | 2.29 | 3.17
TCATATAGGTAAATGCTAGGTGATAGTCCGATCT | -0.0324 | 0.496 | 0.457 | 1.37 | 0.854 | 0.78 | 0.138 | 0.168
TAGCCTAGGTCATTCGGGGGCCAGTATAGAAAGC | 3.39 | 6.55 | 5.25 | 2.13 | 3.58 | 4.17 | 1.48 | 2.32
TTACTAAGGTGAAGGTCGTTGATCCCTCTGTAGA | 1.96 | 1.85 | 1.21 | 0.794 | 2.31 | 3.16 | 1.98 | 1.11
ATATGTATGTTATCGGGTCATTCAGTTTGCGCAT | 2.47 | 2.01 | 1.75 | 1.81 | 2.28 | 3.26 | 2.66 | 3.18
TGCATGAGGTTATAAGATCAGGGAACGTTGCAAA | 0.168 | 1.64 | 1.08 | 1.32 | 1.84 | 1.93 | 0.273 | 0.679
CAAACTAGGTCAAGAGGTCAGAGTCCGCTTCCCG | 5.42 | 7.29 | 7.22 | 2.53 | 6.9 | 3.88 | 2.15 | 3.34
ATCGAAAGGTCGAAGGTGGGTATACCCACCCGAA | 2.02 | 3.9 | 3.4 | 0.146 | 4.23 | 1.81 | -0.334 | 0.567
TGGCCTAGGTCATTCAGGGGCCAGTATAGAAAGC | 3.18 | 6.37 | 5.07 | 1.39 | 3.29 | 3.47 | 0.314 | 1.37
GCGACTGGGGCATCAGGAGGTTACCATAACTTAA | 1.59 | 2.07 | 0.983 | 0.162 | 0.852 | 1.66 | -0.0939 | 0.186
ATCTCGAGGTAACAAGTTCAGTGAAAGAGAGGAC | 1.83 | 2.13 | 1.42 | 0.518 | 1.15 | 2.31 | 0.969 | 2.28
CTACCAAGGTGAACAAGGACGTTGATTACTATTC | 0.951 | 0.848 | 1.13 | 0.601 | 0.715 | 2.43 | 1.36 | 0.537
CCTACTGGGCCACGAAAGGTCAATGATTCAGTGA | 4.81 | 4.94 | 4.64 | 0.165 | 4.81 | 3.66 | 0.66 | 0.883
TCTAATAGTTGATTAGGGCAACCGAAACAGCGGA | 0.599 | 0.338 | 0.66 | 0.755 | 0.708 | 0.551 | -0.0484 | -0.0344
CTCGAAAGGTCGTGCACAGGTGAGTATACCAAAC | 3.18 | 5.89 | 4.46 | 2.16 | 5.32 | 3.21 | 0.254 | 1.42
CGAACGAGGGCATGAGTTGATAGCCAATGCCGAT | 0.853 | 1.34 | 1.88 | 2.3 | 1 | 1.24 | -0.039 | 1.56
TCATATAGGTAAAGGTGAGAGTCGAACGATATGA | 1.28 | 1.29 | 1.33 | 0.713 | 1.64 | 0.888 | -0.508 | -0.128
TTACCAAGGTGAGCTAAGGTCGTTGATCCAACTC | 1.72 | 1.56 | 1.15 | -0.158 | 1.65 | 4.71 | 2.41 | 1.29
TCTATTAGTTGAAGGGCAACAGACGAGTCCGTTT | 1.14 | 0.634 | 0.745 | 1.68 | 0.567 | 0.209 | 0.0682 | 1.55
